PGC1a acetyl inh – PGC1a acetylation modulation, inhibitor mode; inhibition, % at 15.6 µM; 0.17% of 350,000 active; AID 651687; U2OS PGC1a acetylation, AlphaScreen anti-acetyl-lysine; with virally co-expressed GCN5 acetyltransferase;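 active = every replicate shows inhibition of at least 40%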;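 also: 0% = neutral control wells and 100% = positive control wells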
EWS-Fli block – EWS/Fli transcriptional activity inhibition | A673 NR0B1-luciferase reporter, viability-normalised | inhibition, % at 12.6 µM | 0.67% of 350,000 active | AID 651661;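 active = mean inhibition of at least 50% after viability correction, with every replicate also passing that limit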;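 also: firefly luciferase signal divided by Alamar Blue viability fluorescence both relative to DMSO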
LGR2 inh – inhibitors of bursicon-induced Drosophila LGR2 receptor cAMP signaling; 0.35% of 380,000 active; HEK293 LGR2, CRE-luciferase, bursicon-stimulated, 4 h; inhibition, % at 9.99 µM; AID 720647;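 active = drop in luminescence signal, shown as inhibition above about 50% in the replicate tests, limit read from the data, passing the limit was not always enough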;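 also: agonist challenge used bursicon conditioned medium at about half maximal strength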
SIRT5 inh – blocks human SIRT5 desuccinylation of peptide | Q9NXA8 | Purified SirT5, succinyl-peptide AMC, trypsin-coupled fluorescence | inhibition, % at 15 µM | 1.1% of 330,000 active; in the data active = inhibition above about 15%
Target sequence (Q9NXA8 whole entry, looked up): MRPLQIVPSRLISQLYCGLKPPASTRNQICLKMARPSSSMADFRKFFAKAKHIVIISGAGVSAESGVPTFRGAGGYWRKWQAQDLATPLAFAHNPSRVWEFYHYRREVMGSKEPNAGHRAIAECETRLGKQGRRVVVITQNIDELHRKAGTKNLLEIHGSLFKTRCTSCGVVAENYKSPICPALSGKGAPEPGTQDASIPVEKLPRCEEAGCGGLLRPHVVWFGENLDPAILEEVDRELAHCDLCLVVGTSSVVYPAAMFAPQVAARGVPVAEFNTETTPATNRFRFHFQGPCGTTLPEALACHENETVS
PAX8 inh HTS – PAX8 transcriptional activity inhibition; RMG-I TPO-luciferase reporter, SteadyGlo, 24 h; 1.2% of 360,000 active; AID 652154; inhibition, % at 12.6 µM;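 active = mean replicate inhibition at least 60% with every replicate also reaching 60%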;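 also: luciferase light reporting Pax8 driven TPO promoter activity; plate controls were median of neutral control wells for no effect and mitoxantrone controls for full effect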
Ecoli rRNA inh – inhibitors of bacterial rRNA selective over humanized ribosomes. 1.6% of 350,000 active. GFP signal change (wild-type ribosome), % (no concentration beside the values). AID 720706. E. coli WT GFP vs humanized-ribosome RFP mutants, fluorescence, 24 h; hits give low values; DMSO median 0, no signal -100;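 active = significant combined selectivity score with lowered wild-type GFP, culture density cut under 30%, mutant RFP and density less affected; inactive = any of these conditions unmet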
Active calls of the source: *; / = not tested or not shown. Only some compounds are listed: those with a hit (about 3.4% of all), similar ones and a draw of the others.

SMILES | PGC1a acetyl inh | EWS-Fli block | LGR2 inh | SIRT5 inh | PAX8 inh HTS | Ecoli rRNA inh
CCOc1ccc(C(=O)NCc2ccccc2)cc1Br | -8 | -11 | 22 | / | 79* | -22
CCOc1ccc(N/C(N)=N/c2nc(CSc3nnc(C)s3)cc(=O)[nH]2)cc1 | 2 | 67* | -15 | 7 | -2 | 12
COc1cnn(-c2ccc(Br)cc2)c(=O)c1SCc1ccccc1 | / | -63 | -32 | 28* | 34 | -10
COc1ccc(C(=O)/C=C2/C(=O)Nc3ccccc32)cc1 | -9 | 30 | -7 | 2 | 11 | 8
CC(=NNC(=S)Nc1ccccc1)c1ccccn1 | / | -4 | 27 | 7 | 29 | -12
C[C@@H]1CCCCO[C@H](CN(C)Cc2ccc(Cl)c(Cl)c2)[C@@H](C)CN([C@@H](C)CO)C(=O)c2cc(NC(=O)CCC(F)(F)F)ccc2O1 | 8 | 4 | 15 | 8 | 56 | -10
C[C@H]1CN([C@@H](C)CO)C(=O)Cc2cc(NC(=O)Nc3ccc(C(F)(F)F)cc3)ccc2O[C@H]1CN(C)Cc1ccc(C(=O)Nc2ccccc2N)cc1 | -16 | 79* | 10 | 20* | / | 1
Cc1ccc(S(=O)(=O)Nc2ccc3c(c2)C(=O)N([C@H](C)CO)C[C@@H](C)[C@H](CN(C)Cc2ccc(C(F)(F)F)cc2)OCCCC[C@H](C)O3)cc1 | 8 | 66* | 20 | 13 | 116* | -2
C[C@H]1CN([C@@H](C)CO)C(=O)c2cc(-c3cccnc3)cnc2O[C@@H]1CN(C)C(=O)NC1CCCC1 | 11 | -12 | 19 | 0 | / | 5
CC(C)(C)c1cccc(C2(O)C(=O)c3ccccc3C2=O)c1O | 2 | -2 | -5 | -2 | 22 | -38*
CCC(=O)N1CCN(c2nc(CC)nc3sc4c(c23)CCCC4)CC1 | -25 | 14 | -2 | 1 | 14 | -6
CC(C)c1ccc(C2C3=C(COC3=O)Nc3cc4c(cc32)OCO4)cc1 (stereo not drawn) | -22 | 43 | -10 | 8 | 79* | -5
O=C(O)CNC(=O)c1ccc(Sc2ccccc2)c([N+](=O)[O-])c1 | / | 2 | 8 | 0 | 0 | 8
O=C1N=C(N2CCN(c3ccccc3)CC2)S/C1=C\c1cn[nH]c1-c1ccccc1 | 2 | 3 | 60* | 0 | 25 | 2
CCC(=O)Nc1ccc2c(c1)C(=O)N(C)[C@@H]1CC[C@@H](CC(=O)NCCc3ccncc3)O[C@@H]1CO2 | -8 | 6 | 7 | / | -3 | 1
COc1ccc(NC(=O)Nc2ccc3c(c2)CC(=O)N([C@@H](C)CO)C[C@H](C)[C@H](CN(C)S(=O)(=O)c2ccc(C)cc2)O3)cc1 | / | / | / | / | / | -1
Cc1cc(OCCn2cc(/C(N)=N/O)c3ccccc32)ccc1Cl | -14 | / | -21 | / | / | -40*
O=C(C=P(c1ccccc1)(c1ccccc1)c1ccccc1)c1ccccc1-c1ccccc1C(=O)C=P(c1ccccc1)(c1ccccc1)c1ccccc1 | / | 50 | 25 | -4 | 114* | 0
CC[C@H]1CC=CC[C@H](C)Oc2ccccc2C(=O)N(C)[C@@H](Cc2ccccc2)C(=O)N1 (mixture of isomers) | / | / | / | / | / | -23
COCC(=O)N1C[C@@H](C)[C@@H](OC)CN(C)C(=O)c2cc(NC(=O)c3cc(C)on3)ccc2OC[C@H]1C | -1 | -4 | -7 | 19* | -5 | -2
COc1ccc(N2C(=O)CC(Sc3nnnn3-c3ccc(F)cc3)C2=O)cc1 (stereo not drawn) | -22 | 13 | -18 | 3 | 95* | 5
O=C(NNC(=O)c1ccccc1-c1ccccc1C(=O)O)c1ccccc1 | 14 | 3 | -29 | -4 | 8 | 16

Assay outcomes (PubChem)
